# Sampled rows, rich in hits. Any-hit rate of the full collection: about 2.9%.
# EPAC1 ag val – human EPAC1 agonism, validation; O95398; EPAC1 Rap1b BODIPY-GDP exchange, fluorescence; Potency, µM, for inactives: max response, positive = active, most hits filed as activators; 16,000 compounds, 1% hits; AID 1645883; also: nearly all actives have a fitted effect of over 70% in size
# Target sequence (O95398 whole entry, looked up): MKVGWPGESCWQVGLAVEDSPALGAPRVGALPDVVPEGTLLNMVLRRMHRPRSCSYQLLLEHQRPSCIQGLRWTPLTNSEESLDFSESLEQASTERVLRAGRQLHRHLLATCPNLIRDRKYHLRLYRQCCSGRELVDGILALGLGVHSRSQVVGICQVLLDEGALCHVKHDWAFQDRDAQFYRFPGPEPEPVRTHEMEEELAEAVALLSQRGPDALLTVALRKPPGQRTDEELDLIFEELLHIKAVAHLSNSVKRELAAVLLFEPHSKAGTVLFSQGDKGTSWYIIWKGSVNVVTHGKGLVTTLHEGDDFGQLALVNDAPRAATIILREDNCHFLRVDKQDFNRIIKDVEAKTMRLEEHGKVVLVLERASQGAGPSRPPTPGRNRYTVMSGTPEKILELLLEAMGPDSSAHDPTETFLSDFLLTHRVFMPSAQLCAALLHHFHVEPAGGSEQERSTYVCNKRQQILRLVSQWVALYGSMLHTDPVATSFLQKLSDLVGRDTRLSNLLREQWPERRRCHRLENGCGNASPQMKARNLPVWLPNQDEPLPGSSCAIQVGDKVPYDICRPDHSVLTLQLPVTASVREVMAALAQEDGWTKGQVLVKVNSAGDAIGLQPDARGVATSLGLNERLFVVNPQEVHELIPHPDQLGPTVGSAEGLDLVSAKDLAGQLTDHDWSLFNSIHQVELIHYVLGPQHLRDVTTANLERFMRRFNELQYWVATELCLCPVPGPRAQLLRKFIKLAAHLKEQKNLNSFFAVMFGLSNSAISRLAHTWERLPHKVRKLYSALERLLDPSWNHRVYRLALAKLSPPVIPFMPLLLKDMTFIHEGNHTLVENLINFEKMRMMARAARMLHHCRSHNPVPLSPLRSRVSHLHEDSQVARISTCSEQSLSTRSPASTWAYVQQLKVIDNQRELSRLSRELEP
# EPAC2 ant val – human EPAC2 antagonism, validation. Potency, µM (doses to about 112 µM), without a hit: top-dose activity, negative = inhibition, hits mostly inhibitors. EPAC2 Rap1B BODIPY-GDP exchange, fluorescence. 16,000 compounds, 1.7% hits;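 also: 100% = activation by cAMP agonist control; nearly all actives have a fitted effect of over 40% in size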
#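 Normalized against a 6.5 mM cAMP agonist control, compounds were tested on 100 nM EPAC2 exchanging Rap1B-bound BODIPY-GDP (250 nM) for 50 uM GDP. Fluorescence drop (ex 480, em 540 nm) was tracked at room temperature over 30 min at 5-min intervals.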
# Starred values were filed as active, the others as inactive; i = inactive; u = inconclusive; ! = not confirmed by another sample; [ ] = dose if it differs, or a comment. Calls follow the shape of the dose curve; as a rule, active = well fitted curve in the direction sought with a large enough effect; inconclusive = small, poorly fitted or top-dose-only effect, or another doubt; inactive = no such curve, though single readings can be large; an effect the other way counts as inactive or inconclusive. Unless noted, % is scaled to controls: 0 for no effect and ±100 for the full control effect; potency is read from the fitted curve at half-maximal effect.
SMILES,EPAC1 ag val,EPAC2 ant val
O=S(=O)(O)c1cc(O)c2c(N=Nc3ccc(Nc4ccccc4)c4c(S(=O)(=O)O)cccc34)cc(S(=O)(=O)O)cc2c1,9%,u
C/C(=C\c1ccco1)CN1CCOc2ccc(C(C)(O)COc3ccccc3)cc2C1 (stereo unspecified),27%,-16%
CCCCC[C@H](O)/C=C/[C@H]1[C@H](O)CC(=O)[C@@H]1C/C=C\CCCC(=O)O,-13%,-11%
COc1cccc(Cn2c(=O)c(-c3cccs3)nc3cnc(Nc4cccc(OC)c4)nc32)c1,112µM*,-3%
COc1ncc2nc(-c3cccs3)c(=O)n(Cc3cccs3)c2n1,u,-18%
N#CCCn1c(=O)c(CCc2ccccc2)nc2cnc(OCc3ccccc3)nc21,15%,-26%
COc1ccc(C(=O)N2CCC3(CCCN(c4ccncc4)C3)CC2)cc1,6%,-25%
CC(C)C[C@@H](CO)N1CCN(Cc2ccccc2)CCC1=O,-2%,u
Cc1nc2ccccn2c(=O)c1CCN1CCC(C(=O)c2ccc(F)cc2)CC1,1%,-9%
Brc1c(Br)c(Br)c2[nH]cnc2c1Br,-9%,-1%
C[N+](C)(C)CCOP(=O)([O-])OP(=O)(O)OCC1OC(n2ccc(N)nc2=O)C(O)C1O (stereo unspecified),u,-9%
O=C(Nc1ccc(/C=C/c2ccc(NC(=O)c3cc(S(=O)(=O)O)c4cccnc4c3O)cc2S(=O)(=O)O)c(S(=O)(=O)O)c1)c1cc(S(=O)(=O)O)c2cccnc2c1O,u,22µM*
O=C(NCC1(N2CCOCC2)CCCCC1)c1cnn(-c2nccc(-c3ccco3)n2)c1C1CC1,12%,-12%
COc1ccc(-n2c(=O)c(-c3cccs3)nc3cnc(Nc4cccc(OC)c4)nc32)cc1,100µM*,28%
CCCCCCCCCCCCCC(=O)OCC(COP(=O)([O-])OCC[N+](C)(C)C)OC(=O)CCCCCCCCCCCCC (stereo unspecified),-34%,16%
COCCOC(=O)C1=C(C)NC(C)=C(C(=O)OC(C)C)[C@@H]1c1cccc([N+](=O)[O-])c1,0%,50µM*
COCCn1c(=O)c(CCc2ccccc2)nc2cnc(Nc3cccc(OC)c3)nc21,112µM*,-30%
CN1CCCN(C(c2ccccc2)c2ccc(Cl)cc2)CC1 (stereo unspecified),-15%,-6%
CC1CCC(C(C)[C@H]2CCC3C4CC(=O)C5C[C@@H](O)CC[C@]5(C)C4CC[C@@]32C)=NC1 (stereo partly specified),-12%,-6%
O=C1CCN(Cc2ccccc2)S(=O)(=O)c2ccc(C(F)(F)F)cc21,-20%,u
CCNc1ncc2nc(C)c(=O)n(C3CC3)c2n1,-16%,5%
CCOc1ccc(C(=O)c2ccc(OC)c(O)c2O)cc1,7%,-19%
COc1ccccc1CNc1nc(-c2ccc3c(c2)OCO3)nc2ccccc12,100µM*,-23%
CC(C)(C)NC[C@H](O)c1ccc(O)c(CO)c1,-8%,-9%
COc1ccccc1CN1CC2(CCN(C(=O)c3ccncc3)CC2)C1,-72%,-17%
SMILES,EPAC1 ag val,EPAC2 ant val
COc1cc(C(=O)NS(=O)(=O)c2ccccc2C)ccc1Cc1cn(C)c2ccc(NC(=O)OC3CCCC3)cc12,4%,79µM*
CN1CCN(CCCN2c3ccccc3Sc3ccccc32)CC1,9%,3%
COc1ccc2c(c1)OCC(Cc1ccc(OC)c(OC)c1)C2O (stereo unspecified),-12%,u
COc1ccc(OC)c2c(/C=C/c3c(C)[nH]c4ccccc34)ccnc12,u,-4%
CC[C@H](C)[C@H]1O[C@]2(CC[C@@H]1C)C[C@@H]1C[C@@H](C/C=C(\C)[C@@H](O[C@H]3C[C@H](OC)[C@@H](O[C@H]4C[C@H](OC)[C@@H](O)[C@H](C)O4)[C@H](C)O3)[C@@H](C)/C=C/C=C3\CO[C@@H]4[C@H](O)C(C)=C[C@@H](C(=O)O1)[C@]34O)O2,-58%,-16%
COc1ccc(Oc2ncc3nc(C)c(=O)n(Cc4cccs4)c3n2)cc1,112µM*,u
C[C@]12CC[C@@H]3c4ccc(O)cc4CC[C@H]3[C@@H]1CC[C@@H]2OC(=O)CCC1CCCC1,u,-6%
COc1ccc(C(=O)c2ccccc2O)c(O)c1,-4%,45µM*!
CC(C)(C)CC(C)(C)N=C1Nc2cc(Cl)c(Cl)cc2N[C@]12C[C@H]1CCCC(=O)N3CC[C@@H](C2)[C@@H]13,-12%,-21%
CC[C@@]1(O)C(=O)OCc2c1cc1n(c2=O)Cc2cc3c(CN(C)C)c(O)ccc3nc2-1,112µM*,87%
CC(=O)c1ccc(C(=O)N2CCCC(c3nc(SCc4ccccn4)ncc3C)C2)cc1 (stereo unspecified),-4%,12%
Nc1c(N=Nc2ccc(-c3ccc(N=Nc4cc(S(=O)(=O)O)c5ccccc5c4N)cc3)cc2)cc(S(=O)(=O)O)c2ccccc12,-6%,40µM*
C=CS(=O)(=O)N(Cc1ccccc1Br)[C@H](CO)Cc1ccccc1,12%,35µM*
CC(=O)N1CCN(c2nc3cc(C)ccc3cc2CN(C(=O)c2cccc3ccccc23)C2CC2)CC1,10%,-20%
Cc1noc(C)c1-c1ccc2ncnc(N3CCN(C)CC3)c2c1,-39%,-5%
O=C(c1cnccn1)N1CCC[C@@]2(CCN(C(c3ccccc3)c3ccccc3)C2)C1,7%,50µM*
CC(C)(C)CC(C)(C)c1ccc(O)c(Cc2ccc(Cl)cc2Cl)c1,-28%,u
O=C(O)c1nc(=O)[nH]c(=O)[nH]1,-1%,-17%
CC(=O)Nc1ccc(SC[C@H](C)CN2CC[C@H](C(C)(C)C)CCC2=O)cc1,-1%,56µM*
O=C(Nc1ccc(Oc2ccc(Cl)cc2)c(Cl)c1)c1cc(I)cc(I)c1O,100µM*,-18%
COc1ccc(-c2nc3cncnc3n(-c3ccccc3)c2=O)cc1,-10%,-8%
[N-]=[N+]=NC[C@H](Cc1ccccc1)N1CC[C@@H](O)CCC1=O,12%,-5%
O=C(c1cccc(F)c1)N1CCC2(CCN(Cc3nccs3)CC2)CC1,-50%,-19%
COCCn1c(=O)c(-c2cccc(C#N)c2)nc2cnc(Nc3ccccc3)nc21,112µM*,10%
COC(=O)[C@@H]1CCCN1C(=O)c1c(OC)cc(=O)n2c1CCN(Cc1c(C)[nH]c3ccccc13)CC2,u,-25%
SMILES,EPAC1 ag val,EPAC2 ant val
COc1cc(NCc2ccc3nc(N)nc(N)c3c2C)cc(OC)c1OC,u,14%
NS(=O)(=O)C#Cc1ccccc1,-3%,-14%
O=c1c(-c2ccccc2)nc2cnc(Nc3ccccc3)nc2n1Cc1cccs1,112µM*,11%
Cc1cccc(CNc2nc(-c3cccc(NS(C)(=O)=O)c3)nc3ccccc23)c1,u,-29%
CC1(C)[C@@H](O)CC[C@]2(C)[C@H]3C(=O)C=C4[C@@H]5C[C@@](C)(C(=O)O)CC[C@]5(C)CC[C@@]4(C)[C@]3(C)CC[C@@H]12,20%,1.6µM*
O=c1c(O)c(-c2cccc(O)c2)oc2ccccc12,-10%,-16%
CCCCCCCCCC[n+]1ccc(/C=C/c2c(C)[nH]c3ccccc23)cc1,25µM*,371%
COc1ccc(-c2nc3cnc(Nc4ccccc4)nc3n(Cc3cccs3)c2=O)cc1,-10%,-11%
COc1ccc(/C=C/C(=O)c2cccs2)c(OC)c1,u,-24%
CC(C)c1nc(CN(C)C(=O)N[C@H](C(=O)N[C@@H](Cc2ccccc2)C[C@H](O)[C@H](Cc2ccccc2)NC(=O)OCc2cncs2)C(C)C)cs1,-44%,-54%

# Screens deposited in PubChem by National Center for Advancing Translational Sciences (NCATS).
